In PubChem BioAssay (Tox21):
Results filed as inconclusive are left out. The source made the active and inactive calls. Unless noted, calls come from the whole dose curve.

Assays:
[1] = Nuclear factor erythroid 2-related factor 2/antioxidant responsive element (Nrf2/ARE) small molecule agonists: qHTS cell viability counter screen in human keratinocytes (AID 1919968; active = well fitted curve in the direction sought with a large enough effect in the repeat runs; an effect the other way counts as inactive or inconclusive; note: nearly all actives have a fitted effect of over 55% in size; note: potency is the fitted concentration of half-maximal effect)
Procedure, shortened: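 In human HaCaT keratinocytes stably expressing an ARE-driven luciferase, compound exposure lasted 23 h at 37 C under 5% CO2. Viable cells are quantified with a protease-based fluorogenic reagent (CellTiter-Fluor) read 1 h after addition.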

[2] = Nuclear factor erythroid 2-related factor 2/antioxidant responsive element (Nrf2/ARE) small molecule agonists: luciferase reporter gene qHTS assay in human keratinocytes (AID 1919969); note: nearly all actives have a fitted effect of over 35% in size; note: potency is the fitted concentration of half-maximal effect
[3] = molecular target: Gonadotropin-releasing hormone receptor (Homo sapiens) (UniProt P30968); experiment: Human gonadotropin-releasing hormone receptor (GnRHR) small molecule agonists, calcium flux assay in GnRHR-HEK293 cells (AID 1920063); note: nearly all actives have a fitted effect of over 35% in size
Procedure, shortened: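 Intracellular calcium rise is the read-out: engineered human GnRHR HEK293 cells, dye-loaded, are exposed to DMSO-dissolved compounds and fluorescence at Ex/Em 480/540 is tracked for 3 min.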

[4] = molecular target: KiSS-1 receptor (Homo sapiens) (UniProt Q969F8); experiment: Human kisspeptin (KISS1R) small molecule agonists, calcium flux assay in KISS1R-HEK293 cells (AID 1920064; active = well fitted curve in the direction sought with a large enough effect in the repeat runs; an effect the other way counts as inactive or inconclusive)
Procedure, shortened: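 Concentration-response testing used 15 concentrations in triplicate on human KISS1R-expressing HEK293 cells. Calcium-dependent fluorescence (Ex/Em 480/540) was followed kinetically for 3 min after compound transfer.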

[5] = G protein-coupled receptor (GPCR) small molecule agonists, calcium flux assay: HEK293 wild type cell line counter screen (AID 1920065)
Procedure, shortened: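 Fluorescence intensity signals activation. After overnight (18 h) culture and a 1 h calcium dye load at 37 C, compounds are added by pin tool and the plate read at 480/540 nm for 3 min in 1 s steps.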

[6] = p53 small molecule agonists, cell-based qHTS assay with human liver microsomes (AID 1963577)
Procedure, shortened: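 p53RE-bla cells, 4,000/well, compound added after 5 h, with human liver microsomes 0.5 mg/mL and NADPH 0.5 mg/mL final; 16 h at 37 C, then LiveBLAzer 2 h RT, fluorescence.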

[7] = p53 small molecule agonists, cell-based qHTS assay with rat liver microsomes (AID 1963578)
Procedure, shortened: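 p53RE-bla cells, 4,000/well, pre-incubated 5 h, then given compounds plus rat liver microsomes (0.5 mg/mL final) and NADPH (0.5 mg/mL final). Incubation 16 h at 37 C; beta-lactamase reporter read by LiveBLAzer fluorescence after 2 h at room temperature.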

[8] = p53 small molecule agonists, cell-based qHTS assay with human liver microsomes: qHTS cell viability counter screen (AID 1963579); note: nearly all actives have a fitted effect of over 45% in size; note: potency is the fitted concentration of half-maximal effect
Procedure, shortened: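 p53RE-bla cells, 4,000/well, dosed 5 hours after plating, with human liver microsomes (0.5 mg/mL final) plus NADPH (0.5 mg/mL final), 16 hours at 37 C. Viability read as CellTiter-Glo luminescence after 30 min at room temperature.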

[9] = p53 small molecule agonists, cell-based qHTS assay with rat liver microsomes: qHTS cell viability counter screen (AID 1963580); note: nearly all actives have a fitted effect of over 45% in size; note: potency is the fitted concentration of half-maximal effect
Procedure, shortened: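 Cytotoxicity counter screen: intracellular ATP measured by CellTiter-Glo luminescence in the same wells as the beta-lactamase reporter read, on HCT-116 p53RE-bla cells exposed 16 h at 37 C to compounds with rat liver microsomes and NADPH, each 0.5 mg/mL final.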

[10] = p53 small molecule agonists, cell-based qHTS assay: qHTS cell viability counter screen (AID 1963581); note: nearly all actives have a fitted effect of over 45% in size; note: potency is the fitted concentration of half-maximal effect
Procedure, shortened: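 Luminescence from CellTiter-Glo, reflecting ATP content, serves as the cytotoxicity measure; it is taken after the 2 h reporter substrate step in HCT-116 p53RE-bla cells dosed for 16 h at 37 C.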

[11] = molecular target: 5-hydroxytryptamine receptor 2A (Homo sapiens) (UniProt P28223); experiment: 5-hydroxytryptamine receptor 2A (HTR2A) small molecule antagonists, cell-based qHTS assay (AID 1963586); note: nearly all actives have a fitted effect of over 45% in size
Procedure, shortened: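 CHO cells stably expressing human HTR2A were plated for 18 h at 37 C, then loaded with calcium dye for 1 h. Compounds were preincubated 5 min at room temperature before DOI (4 nM solution) was added. Kinetic fluorescence was read for 3 min.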

[12] = molecular target: 5-hydroxytryptamine receptor 2A (Homo sapiens) (UniProt P28223); experiment: 5-hydroxytryptamine receptor 2A (HTR2A) small molecule agonists, cell-based qHTS assay (AID 1963587); note: nearly all actives have a fitted effect of over 30% in size
Procedure, shortened: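 CHO cells stably expressing human HTR2A, plated 18 h, loaded with calcium dye 1 h at 37 C. Agonist mode: compounds added and intracellular calcium fluorescence recorded kinetically for 2 min at 1 sec intervals.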

[13] = molecular target: Muscarinic acetylcholine receptor M1 (Homo sapiens) (UniProt P11229); experiment: Cholinergic receptor muscarinic 1 (CHRM1) small molecule antagonists, cell-based qHTS assay (AID 1963588); note: nearly all actives have a fitted effect of over 40% in size
Procedure, shortened: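 Compounds were tested at 15 concentrations in three independent runs. Dye-loaded CHRM1-CHO cells were exposed 5 min at room temperature before stimulation by acetylcholine added at 50nM. Intracellular calcium was read kinetically on FDSS for 3 min.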

[14] = molecular target: Muscarinic acetylcholine receptor M1 (Homo sapiens) (UniProt P11229); experiment: Cholinergic receptor muscarinic 1 (CHRM1) small molecule agonists, cell-based qHTS assay (AID 1963589); note: nearly all actives have a fitted effect of over 35% in size
Procedure, shortened: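 Fluorescent calcium dye reports M1 activation in stably transfected CHO cells. Compounds, 15 concentrations, added after 1 h dye loading at 37 C; kinetic reading at 1 sec intervals.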

[15] = cAMP Responsive Elements (CRE) small molecule agonists, cell-based qHTS assay (AID 1963590)
Procedure, shortened: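 Compound exposure lasted 3 h at 37 C/5% CO2 in CRE-bla HEK 293T cells grown in assay medium with 10% dialyzed FBS and 25 mM HEPES. Reporter signal came from LiveBLAzer B/G FRET substrate, 2 h, room temperature.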

[16] = cAMP Responsive Elements (CRE) small molecule antagonists, cell-based qHTS assay (AID 1963591; active = well fitted inhibition curve with a large enough effect in the signal ratio in the repeat runs, not every such curve was filed as active; the % refers to the signal ratio)
Procedure, shortened: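 Stimulation used NKH477 at a final 0.25 uM for 3 h in compound-treated CRE-bla HEK293T cells, seeded 18 h beforehand. Reporter activity was measured with LiveBLAzer B/G FRET substrate after 2 h at room temperature.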

[17] = molecular target: Beta-2 adrenergic receptor (Homo sapiens) (UniProt P07550); experiment: Adrenergic beta2 receptor (ADRB2) small molecule antagonists, cell-based qHTS assay (AID 1963592); note: series mostly up to about 92 µM; nearly all actives have a fitted effect of over 50% in size
Procedure, shortened: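 Assay format: CHO-ADRB2 cells, 18-20hr seeding at 37C/5% CO2, then compound plus 1nM isoproterenol agonist mix for 0.5hr RT. Homogeneous time-resolved fluorescence cAMP detection after 1hr, expressed as 665/615 nm ratio.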

[18] = molecular target: D(2) dopamine receptor (Homo sapiens) (UniProt P14416); experiment: Dopamine D2 receptor (DRD2) small molecule agonists, cell-based qHTS assay (AID 1963594); note: nearly all actives have a fitted effect of over 35% in size
Procedure, shortened: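 HEK293 cells stably expressing human DRD2, pre-treated with PDE inhibitor Ro20-1724 (0.1 mM final) and compound 10 min at room temperature, then stimulated with NKH477 (200nM […]) for 30 min. cAMP read by HTRF (665/620 nm).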

[19] = p53 small molecule agonists, cell-based qHTS assay (AID 1963582; active = well fitted activation curve with a large enough effect in the signal ratio in the repeat runs, not every such curve was filed as active; the % refers to the signal ratio)
Procedure, shortened: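 After plating, p53RE-bla cells sat 5 h in the incubator; compounds or DMSO vehicle were pinned in; a 16 h incubation at 37 C followed; FRET substrate was added and, 2 h later at RT, fluorescence was measured.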

[20] = molecular target: D(2) dopamine receptor (Homo sapiens) (UniProt P14416); experiment: Dopamine D2 receptor (DRD2) small molecule antagonists, cell-based qHTS assay (AID 1963595; active = well fitted inhibition curve with a large enough effect in the signal ratio in the repeat runs, with a control signal flat; the % refers to the signal ratio)
Procedure, shortened: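 HEK293 cells stably expressing DRD2, preincubated with 0.1 mM Ro20-1724 and compounds 10 min, were stimulated with 200 nM NKH477 plus 12 nM quinpirole for 30 min at room temperature; cAMP measured by HTRF (665/620 nm).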

Measured: Potency

Muscarinic acetylcholine receptor M1 (Homo sapiens), sequence (P11229 whole entry, looked up): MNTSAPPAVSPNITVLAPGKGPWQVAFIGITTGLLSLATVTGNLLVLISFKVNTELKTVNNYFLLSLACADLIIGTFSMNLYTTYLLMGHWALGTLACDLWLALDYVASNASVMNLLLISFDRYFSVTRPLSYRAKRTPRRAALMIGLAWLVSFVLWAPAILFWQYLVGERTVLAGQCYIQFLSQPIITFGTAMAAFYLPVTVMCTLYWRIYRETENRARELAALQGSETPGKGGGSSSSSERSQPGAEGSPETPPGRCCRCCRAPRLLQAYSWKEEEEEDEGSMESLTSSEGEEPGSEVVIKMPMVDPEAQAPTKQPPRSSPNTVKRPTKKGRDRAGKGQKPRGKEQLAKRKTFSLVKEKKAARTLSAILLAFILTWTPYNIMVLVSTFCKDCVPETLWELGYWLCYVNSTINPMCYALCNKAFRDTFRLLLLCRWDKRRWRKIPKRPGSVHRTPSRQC
Gonadotropin-releasing hormone receptor (Homo sapiens), sequence (P30968 whole entry, looked up): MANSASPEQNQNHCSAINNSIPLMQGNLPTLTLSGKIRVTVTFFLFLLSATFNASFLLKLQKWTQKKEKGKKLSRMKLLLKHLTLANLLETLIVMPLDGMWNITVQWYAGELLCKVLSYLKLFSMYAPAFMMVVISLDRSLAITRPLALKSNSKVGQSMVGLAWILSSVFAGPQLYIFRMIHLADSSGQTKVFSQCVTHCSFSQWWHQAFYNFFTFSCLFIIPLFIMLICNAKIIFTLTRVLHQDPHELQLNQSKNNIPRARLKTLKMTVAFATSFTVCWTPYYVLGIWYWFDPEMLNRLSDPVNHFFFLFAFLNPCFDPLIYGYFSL
Beta-2 adrenergic receptor (Homo sapiens), sequence (P07550 whole entry, looked up): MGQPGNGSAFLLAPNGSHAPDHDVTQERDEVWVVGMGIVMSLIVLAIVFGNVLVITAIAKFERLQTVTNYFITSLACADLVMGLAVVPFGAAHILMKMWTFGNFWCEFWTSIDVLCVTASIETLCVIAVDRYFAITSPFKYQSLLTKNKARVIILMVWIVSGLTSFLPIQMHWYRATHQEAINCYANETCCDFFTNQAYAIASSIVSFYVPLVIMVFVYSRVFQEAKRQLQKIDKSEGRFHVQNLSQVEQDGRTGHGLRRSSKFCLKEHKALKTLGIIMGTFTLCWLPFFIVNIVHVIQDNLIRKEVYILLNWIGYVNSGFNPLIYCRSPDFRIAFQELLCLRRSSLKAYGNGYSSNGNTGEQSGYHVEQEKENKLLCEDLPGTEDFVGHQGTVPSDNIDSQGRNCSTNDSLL
5-hydroxytryptamine receptor 2A (Homo sapiens), sequence (P28223 whole entry, looked up): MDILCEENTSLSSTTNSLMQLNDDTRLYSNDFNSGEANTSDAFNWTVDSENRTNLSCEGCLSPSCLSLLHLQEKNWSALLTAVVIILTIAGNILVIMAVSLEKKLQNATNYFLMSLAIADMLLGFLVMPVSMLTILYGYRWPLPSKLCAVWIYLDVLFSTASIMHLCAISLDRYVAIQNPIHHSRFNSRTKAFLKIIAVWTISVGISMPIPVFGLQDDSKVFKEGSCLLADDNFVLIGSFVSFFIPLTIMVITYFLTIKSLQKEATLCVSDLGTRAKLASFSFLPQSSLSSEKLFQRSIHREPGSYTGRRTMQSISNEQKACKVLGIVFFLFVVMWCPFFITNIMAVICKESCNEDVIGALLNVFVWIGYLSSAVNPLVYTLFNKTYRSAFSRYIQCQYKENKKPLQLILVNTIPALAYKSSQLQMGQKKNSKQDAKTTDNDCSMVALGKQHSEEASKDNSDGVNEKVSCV
D(2) dopamine receptor (Homo sapiens), sequence (P14416 whole entry, looked up): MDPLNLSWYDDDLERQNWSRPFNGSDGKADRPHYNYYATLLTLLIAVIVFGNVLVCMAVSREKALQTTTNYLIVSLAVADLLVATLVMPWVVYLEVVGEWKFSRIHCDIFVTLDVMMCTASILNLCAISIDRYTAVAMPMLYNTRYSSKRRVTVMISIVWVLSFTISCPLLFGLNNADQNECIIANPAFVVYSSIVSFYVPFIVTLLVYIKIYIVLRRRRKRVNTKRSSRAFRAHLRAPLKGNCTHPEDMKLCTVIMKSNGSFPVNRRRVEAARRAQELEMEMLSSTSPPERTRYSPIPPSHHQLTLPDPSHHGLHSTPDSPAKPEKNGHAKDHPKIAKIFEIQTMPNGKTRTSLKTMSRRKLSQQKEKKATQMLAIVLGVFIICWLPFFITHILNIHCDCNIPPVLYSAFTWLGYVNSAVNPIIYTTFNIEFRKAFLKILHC
KiSS-1 receptor (Homo sapiens), sequence (Q969F8 whole entry, looked up): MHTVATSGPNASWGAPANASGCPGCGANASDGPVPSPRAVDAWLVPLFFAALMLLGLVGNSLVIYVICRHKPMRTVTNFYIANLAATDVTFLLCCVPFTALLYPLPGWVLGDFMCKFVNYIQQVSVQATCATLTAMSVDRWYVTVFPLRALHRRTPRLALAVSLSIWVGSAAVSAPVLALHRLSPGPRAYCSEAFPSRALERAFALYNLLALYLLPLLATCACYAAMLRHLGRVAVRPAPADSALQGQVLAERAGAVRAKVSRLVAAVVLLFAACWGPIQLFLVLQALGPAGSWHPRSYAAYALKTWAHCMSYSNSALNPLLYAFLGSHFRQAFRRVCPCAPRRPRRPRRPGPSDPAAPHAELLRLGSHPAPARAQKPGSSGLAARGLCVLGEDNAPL

C[Si](C)(CCCN)O[Si](C)(C)CCCN
inactive: [1] | [2] | [3] | [4] | [5] | [6] | [7] | [8] | [9] | [10] | [11] | [12] | [13] | [14] | [15] | [16] | [17] | [18]

Nc1nc2c(ncn2CCC(CO)CO)c(=O)[nH]1
inactive: [1] | [2] | [3] | [4] | [5] | [6] | [7] | [8] | [9] | [10] | [19] | [15] | [17] | [20]

O=S1(=O)CC(Cl)(Cl)C(Cl)(Cl)C1
active: [1] 6.11 µM | [2] 2.43 µM | [8] 5.76 µM | [9] 18.2 µM | [10] 16.2 µM
inactive: [3] | [4] | [5] | [6] | [7] | [11] | [12] | [13] | [14]

COCCOC(=O)C1=C(C)NC(C)=C(C(=O)OC(C)C)C1c1cccc([N+](=O)[O-])c1 (stereo not given)
inactive: [1] | [2] | [3] | [4] | [5] | [6] | [7] | [8] | [9] | [10] | [19] | [17] | [18]

CN1CCN(CCCN2c3ccccc3Sc3ccc(Cl)cc32)CC1
inactive: [1] | [2] | [3] | [4] | [5] | [6] | [7] | [8] | [9] | [10] | [19] | [18]

Nc1nnc(-c2cccc(Cl)c2Cl)c(N)n1
inactive: [1] | [2] | [3] | [4] | [5] | [6] | [7] | [8] | [9] | [10] | [19] | [15] | [16] | [18] | [20]

CN1CCN(c2c(F)cc3c(=O)c(C(=O)O)cn(CCF)c3c2F)CC1
inactive: [1] | [2] | [3] | [4] | [5] | [6] | [7] | [8] | [9] | [10] | [19] | [15] | [18] | [20]

CC(C)(C)NC[C@H](O)COc1cccc2c1CCCC2=O
inactive: [1] | [2] | [3] | [4] | [5] | [6] | [7] | [8] | [9] | [10] | [19] | [15] | [16] | [18] | [20]

NC(N)=NC(=O)Cc1c(Cl)cccc1Cl
inactive: [1] | [2] | [3] | [4] | [5] | [6] | [7] | [8] | [9] | [10] | [19] | [15] | [17] | [20]

Clc1ccc2c(c1)CCc1cccnc1C2=C1CCNCC1
active: [1] 29.8 µM
inactive: [2] | [3] | [4] | [5] | [6] | [7] | [8] | [9] | [10] | [19] | [15] | [17] | [18] | [20]

Cc1ccnc(NS(=O)(=O)c2ccc(N)cc2)n1
inactive: [1] | [2] | [3] | [4] | [5] | [6] | [7] | [8] | [9] | [10] | [19] | [15] | [16] | [20]

CCCCN1CCCC[C@H]1C(=O)Nc1c(C)cccc1C
inactive: [1] | [2] | [3] | [4] | [5] | [6] | [7] | [8] | [9] | [10] | [19] | [17] | [18] | [20]

CCCCc1nc(Cl)c(CO)n1Cc1ccc(-c2ccccc2-c2nn[nH]n2)cc1
inactive: [1] | [2] | [3] | [4] | [5] | [6] | [7] | [8] | [9] | [10] | [19] | [15] | [18] | [20]

NC1CCN(c2nc3c(cc2F)c(=O)c(C(=O)O)cn3-c2ccc(F)cc2F)C1 (stereo not given)
inactive: [1] | [2] | [3] | [4] | [5] | [6] | [7] | [8] | [9] | [10] | [19] | [18] | [20]

CC1COc2c(N3CCN(C)CC3)c(F)cc3c(=O)c(C(=O)O)cn1c23 (stereo not given)
inactive: [1] | [2] | [3] | [4] | [5] | [6] | [7] | [8] | [9] | [10] | [19] | [16] | [20]

CN1C(=O)OC(C)(C)C1=O
inactive: [1] | [2] | [3] | [4] | [5] | [6] | [7] | [8] | [9] | [10] | [19] | [17] | [18] | [20]

C[C@]12CCC(=O)C=C1CC[C@@H]1[C@@H]2[C@@H](O)C[C@@]2(C)[C@H]1CC[C@]2(O)C(=O)COC(=O)CCC(=O)O
inactive: [1] | [2] | [3] | [4] | [5] | [6] | [7] | [8] | [9] | [10] | [11] | [12] | [13] | [14] | [15] | [16] | [17] | [18] | [20]
